Drawing on PubChem BioAssay (NCI), this text covers growth for 40 molecules.

Compounds without any hit were thinned out: in the full panel of roughly 83,000, 20% have a hit.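 The endpoint reported here, percent growth, reads 100 for growth as untreated, 0 for no net growth and -100 for all cells dead.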 Calls of active or inactive are those of the source. How the source made its calls: active means growth percent below 10; inactive means the rest.

For this test, the system named is MDA-MB-468 breast. Description: NCI-60 one-dose screen, 48 h (100 = growth as untreated, 0 = no growth, -100 = all killed). Conditions: 10 µM unless noted.
For `Cc1cc(N)c2cc(NC(=O)/C=C\c3ccccc3Cl)ccc2n1`, the growth is -81.1% (active).

For the molecule `O=C(OCc1ccc2c(Cl)cc(Cl)c(O)c2n1)c1cc2ccccc2[nH]1`, the growth was -73.1% (active). Next, `COc1nccc2cc3c(=O)n4c(cc5ccccc54)c(=O)n3c12`: 89.4% (inactive).

For `O=[N+]([O-])c1cccc(/C=N/NC(=S)NC23CC4CC(CC(C4)C2)C3)c1`, the growth was 82.1% (inactive). With `COc1ccc(N)c(N)c1`, the growth was 84% (inactive).

As to `CCCCCCCCCCCCC1CCCC(C)C1` (stereo not given), the growth is 111% (inactive). As for `NC(N)=Nc1cc2ccccc2c2ccccc12`, the growth is 54.4% (inactive). The same measure for `O=C1NCC(=O)N(Cc2ccco2)[C@H]1Cc1ccccc1`: 114% (inactive).

Consider `C=C1CC2(OC1=O)C(=O)Nc1ccccc12` (stereo not given), for which the growth is -11.5% (active). The same measure for `O=C(CSc1nnc(-c2cccnc2SCc2ccccc2)o1)Nc1nc(Cl)cc(Cl)n1`: 98.8% (inactive); for `CC(=O)N(CC(O)CO)c1c(I)c(C(=O)NCCO)c(I)c(C(=O)NCC(O)CO)c1I` (stereo not given): 110% (inactive); for `CCOC(=O)/C(C#N)=C1/NNC(=Nc2cccnc2)S1`: 95.3% (inactive). In the case of `CC(=O)N1N=C(c2ccc(Cl)cc2)CC1c1c(C)nn(-c2ccccc2)c1N(C)Cc1ccccc1` (stereo not given), the growth was 58.9% (inactive).

For `Cn1ccnc1C(=O)/C=C/c1ccc(CC(=O)Nc2ccc(Br)cc2)cc1`, the growth is 0.947% (active). Regarding `Cc1cccc(/C=N/Nc2cc(C)c3cccc(C)c3n2)n1`, the growth was 88.7% (inactive).

With `N#CSc1c[nH]c2ccc(/C=C/C(=O)/C=C(/C=C/c3ccc4[nH]cc(SC#N)c4c3)OB(F)F)cc12`, the growth is -49% (active). In the case of `Cc1cn(-c2cccc(NC(=O)c3ccc(C)c(Nc4nccc(-c5cccnc5)n4)c3)c2)cn1`, the growth was -41.4% (active). The same measure for `Nc1nc(-c2cccnc2)nc2c1sc(=S)n2-c1ccccc1`: 103% (inactive); for `COc1ccc2c3c(c4ccccc4cc13)C(=O)N(CCN(C)CCN)C2=O`: -76.5% (active); for `COc1cccc2cc(N(C)c3ncnc4ccccc34)ccc12`: -7.56% (active). Next, `CCOC(=O)c1c(C(F)(F)F)n([O-])c2ccc(OC)cc2[n+]1=O`: -22.2% (active); `N#CSCc1ccc(Cl)c(CSC#N)c1`: 51.5% (inactive). In the case of `Cn1ccc2c(c1=O)C(=O)c1nccc3c1c-2nc1ccccc13`, the growth was -84.6% (active).

For `Cc1ccc(/C=C/c2nn3c(-c4ccco4)nnc3s2)cc1`, the growth is 116% (inactive). Take `Cc1cc(C)c(C#N)c(SCC(=O)c2sc3c(C#N)c(C)cc(C)[n+]3c2[O-])n1`: the growth was 4.32% (active). For the molecule `CC(C)(C)OC(=O)NCCc1ccc(N=C=S)cc1`, the growth was 60.6% (inactive). In the case of `CSc1nc2sc3cccc(Cl)c3n2c(=N)c1C#N`, the growth was 90.4% (inactive). As for `CC1(C)Oc2cc3oc(=O)ccc3cc2C[C@@H]1OCCOS(=O)(=O)c1ccc(C#N)cc1`, the growth is 90.6% (inactive). The same measure for `COc1ccc(/C=C2\CCC/C(=C\c3ccc(OC)c(OC)c3)C2=O)cc1OC`: -16.6% (active); for `Cc1cccc(NC(=O)CSc2nc3ccccc3[nH]2)c1`: 104% (inactive). As for `O=C(Cn1c2c(c3ccccc31)CCCC2)Nc1ccc(-c2nc3ccccc3s2)cc1`, the growth is -19.5% (active). For the molecule `COc1cc2nc(-c3cccc4cccnc34)nc(NC3CCN(Cc4ccccc4)CC3)c2cc1OC`, the growth is -78.5% (active). Next, `Cc1ccc2cc3c(NC(=O)c4cccnc4)nn(C)c3nc2c1`: 80.3% (inactive); `CCOC(=O)Nc1cc(-c2ccc(C)c(NS(C)(=O)=O)c2)nn2c(C)nnc12`: -26% (active); `CCN(CC)CCOc1nc2ccc(OC)cc2c2c1-c1ccc(OC)cc1C2=O`: 51.9% (inactive). Next, `C#CCN(C)CCCOc1ccc(NC(=O)CCCCCCC(=O)NO)cc1Cl`: -0.749% (active); `COC(=O)[C@]12CC[C@@H](C)[C@H](C)[C@@H]1C1=CC[C@@H]3[C@@]4(C)C(C=O)=C[C@@](C)(COC(C)=O)[C@@H]4[C@H](O)C[C@@]3(C)[C@]1(C)CC2`: -19.2% (active).

Turning to `COc1cc(/C=C2\C(=O)Nc3ccccc32)cc(OC)c1O`, the growth is 20.4% (inactive). With `CCc1nnc(NC(=O)c2ccoc2COc2ccccc2)s1`, the growth was 52.7% (inactive). `Cc1ccc(C(=O)Nc2ccc(CN3CCN(C)CC3)c(C(F)(F)F)c2)cc1C#Cc1cnc(N)c2ccc(F)cc12`: the growth was -79.2% (active).
